These results are taken from PubChem BioAssay (NCI).

Test systems include SR leukemia; RPMI-8226 leukemia; OVCAR-8 ovarian; OVCAR-5 ovarian; OVCAR-4 ovarian; SK-OV-3 ovarian; IGROV1 ovarian; OVCAR-3 ovarian; HS 578T breast; NCI/ADR-RES ovarian.
What all share (experiment): NCI-60 one-dose screen, 48 h (100 = growth as untreated, 0 = no growth, -100 = all killed)
Holding throughout (settings): 10 µM unless noted

About 83,000 compounds went through this panel and 20% of them were active in at least one assay; those are over-represented in the sample as a whole.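 For each line, cells grew in 96-well plates with the test compound present at a single concentration for 48 hours.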 Unmarked numbers belong to inactive results. The source made the active and inactive calls. How the source made its calls: active means growth percent below 10; inactive means the rest.

Regarding `O=C(Nc1nc(C(=O)N2CCN(C(c3ccccc3)c3ccccc3)CC2)cs1)c1ccc(NC2CCCCC2)c([N+](=O)[O-])c1`, the growth with SR leukemia is 90.2%; in the assay on RPMI-8226 leukemia it was 64.2%; in the assay with OVCAR-8 ovarian, 80.4%; with OVCAR-5 ovarian, 89.2%; in the assay on OVCAR-4 ovarian, 68.9%; with SK-OV-3 ovarian, 89.8%. Further, the growth with IGROV1 ovarian is 79.6%; in the assay on OVCAR-3 ovarian it was 92.2%; in the assay with HS 578T breast it was 90.2%; with NCI/ADR-RES ovarian, 77%.
As for `Brc1ccc(-c2cnc3nonc3n2)cc1`, the growth was 19.9% with SR leukemia; 31.1% with RPMI-8226 leukemia; 80.5% in the assay with OVCAR-8 ovarian; 122% in the assay with OVCAR-5 ovarian; 42.7% in the assay with OVCAR-4 ovarian; 110% in the assay on SK-OV-3 ovarian. In addition, the growth was 81.1% in the assay with IGROV1 ovarian, 9.13% (active) in the assay on OVCAR-3 ovarian, 87.3% in the assay on HS 578T breast and 79.7% with NCI/ADR-RES ovarian.
For `COc1ccc(C2=Nc3c/c(=C\c4c(O)[nH]c5cc(Cl)ccc45)ccc3=N2)cc1`, the growth with SR leukemia is 17%; in the assay on RPMI-8226 leukemia it was 62.8%; with OVCAR-8 ovarian, 71.9%; with OVCAR-5 ovarian it was 77.5%; in the assay with OVCAR-4 ovarian it was 90.8%; in the assay with SK-OV-3 ovarian, 46.4%. The growth is 86.9% in the assay on IGROV1 ovarian, 27% with OVCAR-3 ovarian, 81.7% with HS 578T breast and 56.4% in the assay with NCI/ADR-RES ovarian.
In the case of `COc1cc2c(c(OC)c1OC)C(=O)N[C@@H]1[C@@H](O)[C@@H](O)[C@H](O)C[C@@H]21`, the growth with SR leukemia was 95.6%; in the assay with RPMI-8226 leukemia, 102%; with OVCAR-8 ovarian, 97.3%; in the assay on OVCAR-5 ovarian, 106%; with OVCAR-4 ovarian, 107%; in the assay on SK-OV-3 ovarian, 99.9%. Further, the growth is 111% in the assay with IGROV1 ovarian, 112% in the assay with OVCAR-3 ovarian, 108% with HS 578T breast and 108% with NCI/ADR-RES ovarian.
In the case of `CC(C)(C)C(=O)/C=C/c1ccc([N+](=O)[O-])cc1`, the growth is 8.57% (active) with SR leukemia; 23.5% in the assay on RPMI-8226 leukemia; 76.8% in the assay on OVCAR-8 ovarian; 108% in the assay with OVCAR-5 ovarian; 91.5% in the assay with OVCAR-4 ovarian; 98.7% with SK-OV-3 ovarian. For the same compound, the growth with IGROV1 ovarian was 96%; in the assay on OVCAR-3 ovarian it was 84.9%; in the assay on HS 578T breast it was 90.2%; in the assay on NCI/ADR-RES ovarian, 60.2%.
As to `C=C1C(=O)O[C@H]2[C@H]1CC/C(COC(=O)NCCCCCCCCNC(=O)OC/C1=C/CC[C@@]3(C)O[C@H]3[C@H]3OC(=O)C(=C)[C@@H]3CC1)=C\CC[C@@]1(C)O[C@@H]21`, the growth with SR leukemia was -37.6% (active); in the assay with RPMI-8226 leukemia, -42.8% (active); in the assay with OVCAR-8 ovarian, -51.2% (active); with OVCAR-5 ovarian, -79.6% (active); in the assay with OVCAR-4 ovarian it was -82.9% (active); with SK-OV-3 ovarian it was 34.4%. In addition, the growth in the assay on IGROV1 ovarian is -74.3% (active); with OVCAR-3 ovarian, -94.1% (active); in the assay on HS 578T breast, 17.4%; with NCI/ADR-RES ovarian, 43.9%.
For `CN1CCN(c2ccc3c(c2)nc(NNC(=O)c2cnccn2)c2cccn23)CC1`, the growth in the assay on SR leukemia was 15%; in the assay on RPMI-8226 leukemia, 45.3%; in the assay on OVCAR-8 ovarian, 20.9%; in the assay on OVCAR-5 ovarian, 49.3%; with OVCAR-4 ovarian it was 25%; with SK-OV-3 ovarian, 32.5%. Moreover, the growth with IGROV1 ovarian was 15.6%; in the assay with OVCAR-3 ovarian, 13.9%; with HS 578T breast, 75.4%; in the assay with NCI/ADR-RES ovarian, 16.9%.
On to `C=CCn1c(SCC(=O)Nc2ccc(C(=O)/C=C/c3ccc(OC)cc3)cc2)nnc1-c1ccccc1`, for which the growth in the assay on SR leukemia is 85.3%; in the assay with RPMI-8226 leukemia, 5.8% (active); with OVCAR-8 ovarian, 101%; in the assay with OVCAR-5 ovarian, 82.7%; with OVCAR-4 ovarian, 77.4%; with SK-OV-3 ovarian, 106%. The growth is 84.9% in the assay on IGROV1 ovarian, 89.5% in the assay with OVCAR-3 ovarian, 100% in the assay with HS 578T breast and 89.1% in the assay with NCI/ADR-RES ovarian.
As to `CN1CCN(Cc2ccc(NC(=O)c3cncc(C#Cc4cncc5ncccc45)c3)cc2C(F)(F)F)CC1`, the growth in the assay on SR leukemia was -37.7% (active); in the assay on RPMI-8226 leukemia, 9.58% (active); in the assay with OVCAR-8 ovarian it was 28.1%; in the assay with OVCAR-5 ovarian it was 25.2%; in the assay on OVCAR-4 ovarian, 17.3%; in the assay on SK-OV-3 ovarian it was -3.03% (active). In addition, the growth in the assay on IGROV1 ovarian was 1.13% (active); in the assay with OVCAR-3 ovarian it was 36.3%; with HS 578T breast it was -5.88% (active); in the assay with NCI/ADR-RES ovarian, 30.9%.
Take `O=C1NC(=C(Cl)Cl)/C(=N/S(=O)(=O)N2CCCCC2)N1`: the growth was -46% (active) in the assay with SR leukemia; -22.7% (active) in the assay on RPMI-8226 leukemia; 9.05% (active) with OVCAR-8 ovarian; 90.9% in the assay with OVCAR-5 ovarian; 79.9% with OVCAR-4 ovarian; 94% in the assay with SK-OV-3 ovarian. Further, the growth was 1.81% (active) in the assay with IGROV1 ovarian, -57% (active) in the assay on OVCAR-3 ovarian, 29.1% with HS 578T breast and 98.5% with NCI/ADR-RES ovarian.
On to `CCn1c2ccc(O)cc2c2c(C)c3c[n+](C(C)C)ccc3c(C)c21`, for which the growth was 11.9% in the assay on SR leukemia; 27.8% in the assay on RPMI-8226 leukemia; 37.6% in the assay on OVCAR-8 ovarian; 83.6% in the assay on OVCAR-5 ovarian; 43.2% with OVCAR-4 ovarian; 89.8% with SK-OV-3 ovarian. Further, the growth in the assay with IGROV1 ovarian was 50.8%; in the assay with OVCAR-3 ovarian, 19.5%; in the assay on HS 578T breast, 34.8%; in the assay on NCI/ADR-RES ovarian it was 66.5%.
For the compound `O=C(OC[C@@H]1CO1)c1cccc2c(=O)c3ccccc3[nH]c12`, the growth was 9.87% (active) in the assay with SR leukemia; -11.7% (active) in the assay on RPMI-8226 leukemia; -56% (active) in the assay on OVCAR-8 ovarian; -21.4% (active) with OVCAR-5 ovarian; -27% (active) in the assay on OVCAR-4 ovarian; -38.5% (active) in the assay on SK-OV-3 ovarian. For the same compound, the growth in the assay with IGROV1 ovarian was -13.7% (active); in the assay with OVCAR-3 ovarian it was -25.7% (active); in the assay on HS 578T breast, -21.5% (active); in the assay on NCI/ADR-RES ovarian, -16.3% (active).
In the case of `COc1ccc(OC)c(Nc2nnc(-c3ccc(Cl)cc3)o2)c1`, the growth was 79.7% with SR leukemia; 90.4% in the assay with RPMI-8226 leukemia; 85.5% with OVCAR-8 ovarian; 82.4% in the assay with OVCAR-5 ovarian; 10.5% in the assay on OVCAR-4 ovarian; 90.7% in the assay on SK-OV-3 ovarian. Besides, the growth in the assay on IGROV1 ovarian was 81.1%; in the assay with OVCAR-3 ovarian, 31.8%; with HS 578T breast, 51.4%; with NCI/ADR-RES ovarian, 71.9%.
Take `Cc1ncc(C(=O)Nc2ccc(CN3CCN(C)CC3)c(C(F)(F)F)c2)cc1C#Cc1cnc(N)c2cnccc12`: the growth in the assay on SR leukemia is -17.8% (active); with RPMI-8226 leukemia, 39.2%; in the assay on OVCAR-8 ovarian, 15.4%; with OVCAR-5 ovarian, 12.5%; with OVCAR-4 ovarian, 40.7%; in the assay with SK-OV-3 ovarian it was -30.9% (active). Further, the growth was -31.3% (active) in the assay with IGROV1 ovarian, 31.2% in the assay with OVCAR-3 ovarian, -16.6% (active) with HS 578T breast and 55.3% with NCI/ADR-RES ovarian.
